Records with an inconclusive call do not appear. Calls of active or inactive are those of the source. Rule as the data show it, unless noted: active = inhibition above about 80%; inactive = the rest.

The term inhibition denotes the relative decrease from the control value, in per cent.

Experiment [1] is described as follows: chitosan synthesis blockers in C. neoformans – flow cytometry, Cibacron Brilliant Red staining (AID 1347148; call rule not given here;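 also: compound exposure lasted three days at 37 degrees C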). The note with it: Cryptococcus neoformans chitosan, stronger effect = lower value; at 10 µM unless noted. On the technique in general: A flow cytometer gives signals particle by particle.
The target in experiment [2] is ATP-dependent translocase ABCB1 (Homo sapiens) (UniProt P08183). Kind of experiment: P-glycoprotein substrate transport blockade – cell-based (AID 377; in the data active = fluorescence slope change above about 50%). The note with it: MDR1-expressing cells, fluorescent substrate accumulation slope; stronger effect = higher value; concentration not given here.
Chain of ATP-dependent translocase ABCB1 (Homo sapiens) (P08183 whole entry, looked up): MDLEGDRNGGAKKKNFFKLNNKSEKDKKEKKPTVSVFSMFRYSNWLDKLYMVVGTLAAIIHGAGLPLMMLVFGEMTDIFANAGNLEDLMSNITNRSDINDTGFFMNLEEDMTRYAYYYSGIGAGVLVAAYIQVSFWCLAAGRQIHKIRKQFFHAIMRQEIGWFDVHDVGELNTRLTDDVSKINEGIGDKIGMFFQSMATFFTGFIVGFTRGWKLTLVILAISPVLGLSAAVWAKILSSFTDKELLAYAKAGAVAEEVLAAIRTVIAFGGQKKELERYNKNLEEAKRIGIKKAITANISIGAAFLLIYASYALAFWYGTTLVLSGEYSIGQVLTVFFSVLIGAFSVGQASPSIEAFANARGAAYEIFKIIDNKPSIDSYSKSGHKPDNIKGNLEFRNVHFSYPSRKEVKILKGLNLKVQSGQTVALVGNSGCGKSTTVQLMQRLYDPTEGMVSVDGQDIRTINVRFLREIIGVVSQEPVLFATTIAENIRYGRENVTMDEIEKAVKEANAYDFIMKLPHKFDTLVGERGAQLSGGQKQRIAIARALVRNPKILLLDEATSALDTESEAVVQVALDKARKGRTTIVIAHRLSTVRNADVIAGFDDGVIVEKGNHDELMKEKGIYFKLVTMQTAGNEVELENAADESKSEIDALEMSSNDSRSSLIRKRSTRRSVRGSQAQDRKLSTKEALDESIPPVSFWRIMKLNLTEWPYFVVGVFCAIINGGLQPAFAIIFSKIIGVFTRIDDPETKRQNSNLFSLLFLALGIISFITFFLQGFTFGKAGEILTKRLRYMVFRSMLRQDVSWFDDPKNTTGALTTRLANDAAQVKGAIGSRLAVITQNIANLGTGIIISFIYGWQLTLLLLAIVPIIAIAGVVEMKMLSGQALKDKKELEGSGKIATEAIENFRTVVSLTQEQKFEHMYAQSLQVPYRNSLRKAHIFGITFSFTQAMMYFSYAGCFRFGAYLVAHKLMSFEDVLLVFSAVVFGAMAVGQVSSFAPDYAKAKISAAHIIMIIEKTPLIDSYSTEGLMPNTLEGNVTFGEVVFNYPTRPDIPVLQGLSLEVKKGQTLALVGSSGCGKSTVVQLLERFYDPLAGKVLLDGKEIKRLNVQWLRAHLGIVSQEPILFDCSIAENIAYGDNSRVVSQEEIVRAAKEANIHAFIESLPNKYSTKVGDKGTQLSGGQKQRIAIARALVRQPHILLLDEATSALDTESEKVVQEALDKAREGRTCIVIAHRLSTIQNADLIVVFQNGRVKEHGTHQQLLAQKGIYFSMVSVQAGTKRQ
A short description of experiment [3]: rescue of PC12 cells from polyQ htt toxicity – LDH release (AID 1610). The note with it: PC12 mutant huntingtin toxicity, final LDH at 4 uM, stronger effect = lower value. A general note: LDH leaks from cells whose membrane has failed.
Experiment [4] is described as follows: growth inhibition, single agent or in combination, cell-based, chromothripsis tumors, cisplatin or BGB combos (AID 1671449).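 Also: cells exposed for 96 hours; 0% = vehicle DMSO and 100% = killing by high DMSO.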 The note with it: LFS_MB_P medulloblastoma cells.
The nature of experiment [5]: growth inhibition, single agent and combos, cell-based, chromothripsis tumors, cisplatin or BGB combos (AID 1671450).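 Also: cells exposed to compound for four days; 0% = vehicle DMSO and 100% = cell killing by high DMSO.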 The note with it: HDN33 neuroblastoma cells, stronger effect = higher value.
The nature of experiment [6]: growth inhibition, single agents and combos, ICB984, cell-based, cisplatin or BGB combos, synergistic combos for chromothripsis tumors (AID 1671451; call rule not given here;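 also: cells exposed for 96 hours before readout; 0% = vehicle DMSO and 100% = killing by high DMSO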). The note with it: ICB984 medulloblastoma cells, drug combinations, stronger effect = higher value.
Experiment [7] can be described thus: growth inhibition, single agents and combos, LFS_MB_1R, cell-based, cisplatin or BGB combos, synergistic combos for chromothripsis tumors (AID 1671452).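 Also: cells exposed for 96 hours before readout.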 The note with it: LFS_MB_1R medulloblastoma cells, stronger effect = higher value.
Experiment [8] in a line: growth inhibition, single agents and combos, HTB85, cell-based, BGB or cisplatin IC20 combos, synergistic combos for chromothripsis tumors (AID 1671453).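 Also: cells exposed for 96 hours before readout; 0% = vehicle DMSO and 100% = high DMSO killing control.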 The note with it: HTB85 osteosarcoma cells, drug combinations, stronger effect = higher value.
The nature of experiment [9]: growth inhibition, single agents and combos, CRL2098, cell-based, BGB or cisplatin IC20 combos, synergistic combos for chromothripsis tumors (AID 1671454).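 Also: cells exposed for 96 h before readout; 0% = vehicle DMSO and 100% = killing by high DMSO.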 The note with it: CRL2098 osteosarcoma cells, drug combinations, stronger effect = higher value.
Experiment [10] can be described thus: growth inhibition, single agents and combos, HD-MB03, cell-based, BGB or cisplatin IC20 combos, synergistic combos for chromothripsis tumors (AID 1671455; in the data active = inhibition above about 83%;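 also: 0% = vehicle DMSO and 100% = high DMSO as cytotoxic control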). The note with it: HD-MB03 medulloblastoma cells, stronger effect = higher value.
The nature of experiment [11]: growth inhibition, single agents and combos, UWB1.289, cell-based, BGB or cisplatin combos, synergistic combos for chromothripsis tumors (AID 1671456).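 Also: cells exposed to compound for four days; 0% = vehicle DMSO and 100% = killing by high DMSO.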 The note with it: UWB1.289 ovarian carcinoma cells, stronger effect = higher value.
The nature of experiment [12]: growth inhibition, single agents and combos, LFS_MB_2R, cell-based, cisplatin combos, synergistic combos for chromothripsis tumors (AID 1671457).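 Also: cells exposed to compound for four days before readout.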 The note with it: LFS_MB_2R medulloblastoma cells, stronger effect = higher value.
The nature of experiment [13]: growth inhibition, MDA-MB-436, cell-based, BGB or cisplatin combos, synergistic combos for chromothripsis tumors (AID 1671458; call rule not given here;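 also: cells exposed for 96 hours; 0% = vehicle DMSO and 100% = killing by high DMSO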). The note with it: MDA-MB-436 breast carcinoma growth inhibition, drug combinations, stronger effect = higher value.
The nature of experiment [14]: UWB1.289_BRCA1 ovarian cancer growth, cell-based, BGB or cisplatin combinations (AID 1671459). The note with it: UWB1.289 BRCA1 ovarian carcinoma, drug combinations, stronger effect = higher value.
A short description of experiment [15]: drug combination toxicity in non-malignant astrocytes – cell-based, BGB or cisplatin IC20 combos, cytotoxicity control for chromothriptic childhood tumor combination screen (AID 1671460).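 Also: cells exposed to compounds for 96 hours before viability readout; 0% = vehicle and 100% = killing control.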 The note with it: Human astrocytes, viability inhibition, drug combinations, at 0.5 µM, stronger effect = higher value.
The nature of experiment [16]: BT084 cell growth, single and combined drugs, ICGC_MB145, cisplatin and BGB IC40 combos (AID 1671461).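 Also: cells exposed to drugs for 96 hours; 0% = vehicle DMSO and 100% = high DMSO full killing control.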 The note with it: BT084 medulloblastoma cells, drug combinations, stronger effect = higher value.
Experiment [17] can be described thus: RCMB18 cell growth, single agent and combined, cisplatin and BGB IC40 combos (AID 1671462).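 Also: cells exposed to compound for four days.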 The note with it: RCMB18 medulloblastoma cells, stronger effect = higher value.
A short description of experiment [18]: CRL1545 cell growth, single agent and combined, cisplatin and BGB IC20 combos (AID 1671464).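 Also: cells exposed to compound for 96 hours before readout; 0% = vehicle DMSO and 100% = high DMSO killing control.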 The note with it: CRL1545 osteosarcoma cells, stronger effect = higher value.
Experiment [19] in a line: glutamate excitotoxicity neuroprotectants – cell-based, TUNEL DNA degradation staining, MNGlu (AID 1594; call rule not given here). The note with it: motor neurons, glutamate-induced death, at 1 µM, stronger effect = higher value.
[20] abbreviates: measured here: combination with BGB IC40, at 0.05 µM.
[21] abbreviates: measured here: with BGB IC20 combination, at 0.5 µM.
[22] abbreviates: measured here: with cisplatin IC20 combination, at 0.5 µM.
Setting [23] is: measured here: combination with cisplatin, at 0.5 µM.
Where [24] appears, read: measured here: combination with cisplatin, at 5 µM.

Take `O=C(O)c1ccccc1Nc1ccccc1`: the fold fluorescence in [1] is 3.75 [at 234.5 µM] (inactive).
On the same count and under the same terms, the figure for `C[C@@H]1CC2C3CCC4=CC(=O)C=C[C@]4(C)[C@@]3(F)[C@@H](O)C[C@]2(C)[C@@]1(O)C(=O)CO` (stereo not given in full) is 10.5 [at 127.4 µM] (inactive); for `COC1CC2CCC(C)C(O)(O2)C(=O)C(=O)N2CCCCC2C(=O)OC(C(C)CC2CCC(O)C(OC)C2)CC(=O)C(C)/C=C(\C)C(O)C(OC)C(=O)C(C)CC(C)/C=C/C=C/C=C/1C` (stereo not given) it is 6.13 [at 54.7 µM] (inactive).
`CCC(NC(C)C)C(O)c1ccc(O)c(O)c1` (stereo not given): the fluorescence slope change in experiment [2] was 50.8% (active).
Still for that read-out and setting: next, `c1ccc(C2CN3CCSC3=N2)cc1` (stereo not given): 29.7% (inactive).
Turning to `COc1cccc2c1C(=O)c1c(O)c3c(c(O)c1C2=O)C[C@@](O)(C(=O)CO)C[C@@H]3OC1C[C@H](N)[C@H](O)[C@H](C)O1` (stereo not given in full), the fold fluorescence in experiment [1] is 5.77 [at 92 µM] (inactive).
As for `CO[C@@]12[C@@H]3NC3CN1C1=C(C(=O)C(N)=C(C)C1=O)[C@@H]2COC(N)=O` (stereo not given in full), the normalised LDH release in experiment [3] is 0.873. Also, the fold fluorescence in experiment [1] was 4.49 [at 149.6 µM] (inactive).
With `CCCCC[C@H](CC(=O)NO)C(=O)N[C@H](C(=O)N1CCC[C@H]1CO)C(C)C`, the normalised LDH release in experiment [3] is 1.19.
With `O=C(Nc1ccccc1)c1ccccc1O`, the inhibition was -6.1% (inactive) in [4] (at 0.5 µM, stronger effect = higher value); 6.63% in experiment [4] (measured here: combination with BGB IC20, at 0.005 µM); 36% in [4] (measured here: combination with BGB IC40, at 0.005 µM); -10.8% in [4] (setting [20]); -0.1% in [4] (measured here: combination with cisplatin, at 0.5 µM, stronger effect = higher value); 3.47% in experiment [4] (measured here: combination with cisplatin, at 5 µM, stronger effect = higher value). For the same compound, the inhibition is 22.1% in [5] (BGB combo, at 5 µM); 6.53% (inactive) in experiment [5] (at 0.5 µM); 16.8% in [5] (cisplatin combo, at 5 µM); 4% in experiment [5] (setting [21]); 11.1% in experiment [5] (setting [22]); 27.8% in [5] (single agent, at 5 µM). The inhibition in experiment [6] (BGB IC20 combo, at 0.005 µM) is -13.9%; in [6] (BGB IC40 combo, at 0.005 µM), -1.37%; in experiment [6] (BGB IC40 combo, at 0.05 µM) it was 0.369%; in experiment [6] (at 0.5 µM), -10.1% (inactive); in experiment [6] (cisplatin combo, at 0.05 µM), 0.369%; in experiment [6] (cisplatin combo, at 0.5 µM) it was -23.4%. Moreover, the inhibition in experiment [6] (cisplatin combo, at 5 µM) was -15.5%; in experiment [6] (measured here: 5 uM single agent, at 5 µM), 19.2%; in [7] (at 0.5 µM), -12.4% (inactive); in [7] (setting [20]), -23.1%; in experiment [7] (setting [23]) it was -15.5%; in experiment [7] (setting [24]), 13.9%. Besides, the inhibition in [8] (at 0.5 µM) was 1.9% (inactive); in experiment [8] (measured here: with BGB IC20, at 0.5 µM), -7.23%; in [8] (measured here: with BGB IC20, at 5 µM), 16.9%; in experiment [8] (measured here: with cisplatin IC20, at 0.5 µM) it was 3.88%; in experiment [8] (measured here: with cisplatin IC20, at 5 µM), 16.9%; in [8] (single agent, at 5 µM) it was 20.7%. For the same compound, the inhibition was -8.88% (inactive) in experiment [9] (at 0.5 µM); -7.52% in experiment [9] (measured here: combination with BGB at IC20, at 0.5 µM); 4.38% in experiment [9] (measured here: combination with cisplatin at IC20, at 0.5 µM); -0.28% (inactive) in experiment [10] (at 0.5 µM); 1.59% in experiment [10] (measured here: combo with BGB at IC20, at 0.5 µM); -2.6% in experiment [10] (measured here: combo with cisplatin at IC20, at 0.5 µM). Moreover, the inhibition in experiment [11] (at 0.5 µM) is 10.7% (inactive); in experiment [11] (measured here: inhibition with BGB combination, at 0.05 µM) it was 0.707%; in experiment [11] (measured here: inhibition with cisplatin combination, at 0.05 µM), -5.75%; in [12] (at 0.5 µM) it was 6.25% (inactive); in experiment [12] (setting [23]), 7.79%; in [12] (setting [24]) it was 26.7%. Moreover, the inhibition in [13] (at 0.5 µM) is -7.25% (inactive); in experiment [13] (measured here: BGB combination, at 0.5 µM) it was -6.93%; in [13] (measured here: BGB combination, at 5 µM) it was 9.41%; in experiment [13] (measured here: cisplatin combination, at 0.5 µM) it was -18%; in [13] (measured here: cisplatin combination, at 5 µM), 28.1%; in experiment [14] (BGB combination, concentration series, at 5 µM), 20.8%. The inhibition in [14] (at 0.5 µM) is 4.85% (inactive); in [14] (cisplatin combination, concentration series, at 5 µM) it was 20.1%; in [15] it was 6.87% (inactive); in experiment [15] (measured here: combo with BGB IC20) it was 7.24%; in experiment [15] (measured here: combo with cisplatin IC20) it was 10.9%; in experiment [16] (at 0.5 µM), 1.08% (inactive). Moreover, the inhibition in [16] (cisplatin combination, at 0.5 µM) is 7.73%; in [16] (cisplatin combination, at 5 µM), -4.41%; in experiment [16] (measured here: BGB IC40 combination 0.05 uM, at 0.05 µM), 23%; in [16] (single agent, at 5 µM) it was 16.7%; in experiment [17] (at 0.5 µM), 11.8% (inactive); in [17] (cisplatin combo, at 5 µM) it was 41.7%. Further, the inhibition in [17] (measured here: BGB IC40 combination, at 0.05 µM) is -1.52%; in [17] (setting [23]) it was 26.1%; in experiment [17] (single agent, at 5 µM) it was 5.55%; in [18] (at 0.5 µM) it was -2.83% (inactive); in experiment [18] (setting [21]), 17.8%; in experiment [18] (setting [22]), -13.1%. Further, the inhibition in experiment [18] (single agent, at 0.05 µM) worked out at 12.8%; in [18] (single agent, at 5 µM), 42.5%.
As for `O=C(O)Cc1cc(I)c(Oc2ccc(O)c(I)c2)c(I)c1`, the fluorescence slope change in experiment [2] was 75.2% (active).
Turning to `CCC[C@@H]1C[C@@H](C(=O)N[C@@H](C2O[C@H](SC)[C@H](O)[C@@H](O)[C@H]2O)[C@H](C)Cl)N(C)C1` (stereo not given in full), the fluorescence slope change in experiment [2] was 138% (active).
Regarding `C[C@]12C=CC(=O)C=C1CCC1C2[C@@H](O)C[C@@]2(C)C1CC[C@]2(O)C(=O)CO` (stereo not given in full), the protection in [19] is 55% (active).

(Values after PubChem BioAssay.)
